Measurements published in PubChem BioAssay (Tox21).
Results filed as inconclusive are left out. The source made the active and inactive calls. Unless noted, the call rests on the fitted dose curve; in most records, active means well fitted curve in the direction sought with a large enough effect in the repeat runs; inconclusive means weak or mixed curves; inactive means no such curve, though single readings can be large; an effect the other way counts as inactive or inconclusive.

What was measured:
[1] = target: Aryl hydrocarbon receptor (Homo sapiens) (UniProt P35869); assay: qHTS assay to identify small molecule that activate the aryl hydrocarbon receptor (AhR) signaling pathway (AID 743085); further: nearly all actives have a fitted effect of over 15% in size; further: potency means the concentration at half of the fitted maximal effect;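 on activation: HG2L7.5c1 human HepG2 liver cells with stably integrated DRE-driven firefly reporter; series mostly up to about 70 µM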
Sequence of Aryl hydrocarbon receptor (Homo sapiens) (P35869 whole entry, looked up): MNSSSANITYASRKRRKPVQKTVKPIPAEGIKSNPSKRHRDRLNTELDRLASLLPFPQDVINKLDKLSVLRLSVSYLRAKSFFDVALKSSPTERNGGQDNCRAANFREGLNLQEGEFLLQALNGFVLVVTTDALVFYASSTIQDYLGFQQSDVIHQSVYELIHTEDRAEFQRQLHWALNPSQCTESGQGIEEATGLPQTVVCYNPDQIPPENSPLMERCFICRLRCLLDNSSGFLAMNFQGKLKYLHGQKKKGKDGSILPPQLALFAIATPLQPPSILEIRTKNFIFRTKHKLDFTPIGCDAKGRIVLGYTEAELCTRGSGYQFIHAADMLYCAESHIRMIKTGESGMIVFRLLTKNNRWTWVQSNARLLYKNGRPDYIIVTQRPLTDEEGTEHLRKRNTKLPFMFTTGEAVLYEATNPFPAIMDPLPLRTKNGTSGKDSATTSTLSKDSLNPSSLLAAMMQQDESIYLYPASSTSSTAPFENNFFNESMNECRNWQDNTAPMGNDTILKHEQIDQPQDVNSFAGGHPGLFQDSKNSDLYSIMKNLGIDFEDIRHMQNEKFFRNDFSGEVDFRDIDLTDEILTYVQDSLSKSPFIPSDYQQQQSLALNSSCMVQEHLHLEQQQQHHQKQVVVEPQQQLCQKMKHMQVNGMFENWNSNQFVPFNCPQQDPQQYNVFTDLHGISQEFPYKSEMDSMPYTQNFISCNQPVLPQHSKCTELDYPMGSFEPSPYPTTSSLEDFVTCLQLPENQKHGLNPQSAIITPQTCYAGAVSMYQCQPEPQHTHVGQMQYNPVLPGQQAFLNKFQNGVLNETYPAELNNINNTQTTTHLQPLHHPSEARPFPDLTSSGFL
Method in brief: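 HepG2 cells (HG2L7.5c1) stably carrying a firefly luciferase reporter driven by 20 dioxin responsive elements were exposed to compound for 24 h at 37C after a 5 h settling period; luminescence rise (ONE-Glo) indicated activation.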

[2] = qHTS assay to identify small molecule that activate the aryl hydrocarbon receptor (AhR) signaling pathway - cell viability counter screen (AID 743086);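 further: HepG2 liver cells carrying the AhR DRE luciferase reporter; series mostly up to about 70 µM; nearly all actives have a fitted effect of over 45% in size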
Method in brief: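 HepG2-AhR-luc (HG2L7.5c1) cells, 4000/well, treated 24 h at 37 C with compound; viability measured as CellTiter-Fluor fluorescence after 30 min in the same wells as the luciferase read.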

[3] = qHTS assay to identify small molecule antagonists of the peroxisome proliferator-activated receptor gamma (PPARg) signaling pathway - cell viability counter screen (AID 743194); further: nearly all actives have a fitted effect of over 55% in size
Method in brief: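 Cytotoxicity counter screen in PPARg-bla HEK293H cells, same wells as reporter assay. Compounds plus 50 nM rosiglitazone (final) for 17 h at 37 C, then viability read by CellTiter-Glo luminescence.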

[4] = qHTS assay for small molecule agonists of the antioxidant response element (ARE) signaling pathway - cell viability counter screen (AID 743203; calls by dose curve; further: nearly all actives have a fitted effect of over 55% in size)
Method in brief: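 Luminescence read-out (CellTiter-Glo, 30 min at room temperature) measured cell viability in the same wells as the ARE beta-lactamase reporter. HepG2 ARE-bla cells were treated with compounds for 16 hrs at 37C/5% CO2.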

[5] = qHTS assay for small molecule activators of the heat shock response signaling pathway - cell viability counter screen (AID 743209); further: nearly all actives have a fitted effect of over 50% in size
Method in brief: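 HSE-bla HeLa; 1500 cells/well; overnight 37 C, 5% CO2; compound 5 h 37 C; LiveBLAzer B/G substrate 2.5 h RT; CellTiter-Glo 30 min RT; luminescence.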

[6] = qHTS assay for small molecule activators of the heat shock response signaling pathway (AID 743210; active means well fitted activation curve with a large enough effect in the signal ratio in the repeat runs, with a control signal flat, not every such curve was filed as active; the % refers to the signal ratio;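 further: HeLa cells with beta-lactamase reporter driven by heat shock elements; series mostly up to about 63 µM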)
Method in brief: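 Beta-lactamase reporter read-out: FRET substrate fluorescence after 2.5 h at RT, following 5 h compound treatment at 37 C of HeLa cells carrying HSE-driven bla reporter; quantitative HTS format.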

[7] = target: Peroxisome proliferator-activated receptor delta (Homo sapiens) (UniProt Q03181); assay: qHTS assay to identify small molecule agonists of the peroxisome proliferator-activated receptor delta (PPARd) signaling pathway (AID 743212; calls by dose curve)
Sequence of Peroxisome proliferator-activated receptor delta (Homo sapiens) (Q03181 whole entry, looked up): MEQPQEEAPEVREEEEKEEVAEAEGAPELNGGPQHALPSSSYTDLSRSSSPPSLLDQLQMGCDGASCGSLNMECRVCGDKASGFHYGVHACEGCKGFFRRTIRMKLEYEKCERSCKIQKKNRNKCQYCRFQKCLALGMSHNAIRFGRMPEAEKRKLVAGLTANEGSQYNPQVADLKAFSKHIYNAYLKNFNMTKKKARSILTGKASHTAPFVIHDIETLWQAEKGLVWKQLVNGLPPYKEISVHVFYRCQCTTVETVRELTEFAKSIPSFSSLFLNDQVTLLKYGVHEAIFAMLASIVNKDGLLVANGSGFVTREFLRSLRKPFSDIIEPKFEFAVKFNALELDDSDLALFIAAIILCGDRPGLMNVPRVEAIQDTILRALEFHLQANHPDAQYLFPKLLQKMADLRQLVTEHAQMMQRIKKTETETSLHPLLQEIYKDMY
Method in brief: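 Read-out: beta-lactamase FRET fluorescence after 2 h room-temperature incubation with LiveBLAzer B/G substrate. Cells were HEK293H carrying a UAS-bla reporter for PPARd, treated at 37 C with DMSO-dissolved compounds.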

[8] = qHTS assay to identify small molecule antagonists of the peroxisome proliferator-activated receptor delta (PPARd) signaling pathway - cell viability counter screen (AID 743213); further: nearly all actives have a fitted effect of over 50% in size
Method in brief: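 PPARd-bla HEK293H cells were treated with compounds plus agonist L165041 (300 nM final) for 17 h at 37 C. Viability was then read in the same wells by CellTiter-Glo luminescence after 30 min at room temperature.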

[9] = target: Peroxisome proliferator-activated receptor delta (Homo sapiens) (UniProt Q03181); assay: qHTS assay to identify small molecule antagonists of the peroxisome proliferator-activated receptor delta (PPARd) signaling pathway (AID 743215; active means well fitted inhibition curve with a large enough effect in the signal ratio in the repeat runs, not every such curve was filed as active; the % refers to the signal ratio;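 further: cells stimulated with agonist L165041 at 300 nM final during compound exposure; series mostly up to about 62 µM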)
Method in brief: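 HEK293H GeneBLAzer PPARd UAS-bla reporter cells; cpd + L165041 300 nM final, 17 h 37 C; LiveBLAzer B/G FRET substrate 2 h RT; fluorescence intensity read-out. Antagonist mode.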

[10] = target: Bile acid receptor (Homo sapiens) (UniProt Q96RI1); assay: qHTS assay to identify small molecule antagonists of the farnesoid-X-receptor (FXR) signaling pathway (AID 743217; active means well fitted inhibition curve with a large enough effect in the signal ratio in the repeat runs, not every such curve was filed as active; the % refers to the signal ratio)
Sequence of Bile acid receptor (Homo sapiens) (Q96RI1 whole entry, looked up): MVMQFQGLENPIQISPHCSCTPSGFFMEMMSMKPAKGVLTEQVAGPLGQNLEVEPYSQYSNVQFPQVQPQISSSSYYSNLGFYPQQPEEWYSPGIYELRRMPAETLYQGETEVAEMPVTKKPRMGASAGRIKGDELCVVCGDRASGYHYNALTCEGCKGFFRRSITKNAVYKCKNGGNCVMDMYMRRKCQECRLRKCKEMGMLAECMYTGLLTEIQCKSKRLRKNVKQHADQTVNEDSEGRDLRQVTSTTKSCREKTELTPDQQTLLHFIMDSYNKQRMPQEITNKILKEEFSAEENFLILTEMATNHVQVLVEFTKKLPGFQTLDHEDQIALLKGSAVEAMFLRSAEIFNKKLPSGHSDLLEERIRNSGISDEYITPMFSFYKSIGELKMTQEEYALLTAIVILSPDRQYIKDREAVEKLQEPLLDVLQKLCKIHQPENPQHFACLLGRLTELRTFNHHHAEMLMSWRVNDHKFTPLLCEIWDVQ
Method in brief: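 Read-out: beta-lactamase FRET fluorescence (LiveBLAzer B/G substrate, 2 h, room temperature) in GeneBLAzer FXR-UAS-bla HEK 293T cells. Compounds were co-dosed with 50 uM chenodeoxycholic acid (final) and incubated 16 h at 37 °C.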

[11] = qHTS assay to identify small molecule agonists of the farnesoid-X-receptor (FXR) signaling pathway - cell viability counter screen (AID 743218); further: nearly all actives have a fitted effect of over 45% in size
Method in brief: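 Luminescence from CellTiter-Glo, read after 30 min at RT, reports viability of GeneBLAzer FXR-UAS-bla HEK 293T cells treated 16 h with compounds in the wells used for the beta-lactamase reporter.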

[12] = qHTS assay to identify small molecule antagonists of the farnesoid-X-receptor (FXR) signaling pathway - cell viability counter screen (AID 743221; active means well fitted cell-killing curve with a large enough effect in the repeat runs, not every such curve was filed as active; further: nearly all actives have a fitted effect of over 50% in size)
Method in brief: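 FXR-UAS-bla HEK 293T cells were treated with test compounds plus chenodeoxycholic acid (50 uM final) for 16 h at 37 C. Cell viability in the same wells was then read as CellTiter-Glo luminescence after 30 min at room temperature.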

[13] = target: Vitamin D3 receptor (Homo sapiens) (UniProt P11473); assay: qHTS assay to identify small molecule agonists of the vitamin D receptor (VDR) signaling pathway (AID 743222; calls by dose curve)
Sequence of Vitamin D3 receptor (Homo sapiens) (P11473 whole entry, looked up): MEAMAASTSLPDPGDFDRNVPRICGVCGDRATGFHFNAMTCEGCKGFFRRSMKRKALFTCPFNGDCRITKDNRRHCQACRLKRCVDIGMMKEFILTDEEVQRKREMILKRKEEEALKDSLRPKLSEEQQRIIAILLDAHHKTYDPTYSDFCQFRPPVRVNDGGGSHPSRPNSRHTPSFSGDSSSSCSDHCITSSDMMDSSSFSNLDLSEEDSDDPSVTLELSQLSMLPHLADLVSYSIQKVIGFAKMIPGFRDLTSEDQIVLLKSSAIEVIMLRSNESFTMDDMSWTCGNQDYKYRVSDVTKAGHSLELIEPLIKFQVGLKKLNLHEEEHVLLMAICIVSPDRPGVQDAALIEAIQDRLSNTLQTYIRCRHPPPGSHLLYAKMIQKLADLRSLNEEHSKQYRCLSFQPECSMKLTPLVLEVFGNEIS
Method in brief: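 Beta-lactamase reporter readout (LiveBLAzer B/G FRET, 2 h RT) in VDR-bla cells after 16 h compound treatment at 37C, 5% CO2; cells pre-incubated 4 h before pin transfer of DMSO solutions.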

[14] = qHTS assay to identify small molecule agonists of the vitamin D receptor (VDR) signaling pathway - cell viability counter screen (AID 743224); further: series mostly up to about 63 µM; nearly all actives have a fitted effect of over 50% in size
Method in brief: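 Cytotoxicity counter screen: VDR-bla cells, 16 h compound exposure at 37C, 5% CO2; CellTiter-Glo luminescence, 30 min RT, same wells as bla read.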

[15] = target: Peroxisome proliferator-activated receptor gamma (Homo sapiens) (UniProt P37231); assay: qHTS assay to identify small molecule agonists of the peroxisome proliferator-activated receptor gamma (PPARg) signaling pathway (AID 743094; active means well fitted activation curve with a large enough effect in the signal ratio in the repeat runs, not every such curve was filed as active; the % refers to the signal ratio)
Sequence of Peroxisome proliferator-activated receptor gamma (Homo sapiens) (P37231 whole entry, looked up): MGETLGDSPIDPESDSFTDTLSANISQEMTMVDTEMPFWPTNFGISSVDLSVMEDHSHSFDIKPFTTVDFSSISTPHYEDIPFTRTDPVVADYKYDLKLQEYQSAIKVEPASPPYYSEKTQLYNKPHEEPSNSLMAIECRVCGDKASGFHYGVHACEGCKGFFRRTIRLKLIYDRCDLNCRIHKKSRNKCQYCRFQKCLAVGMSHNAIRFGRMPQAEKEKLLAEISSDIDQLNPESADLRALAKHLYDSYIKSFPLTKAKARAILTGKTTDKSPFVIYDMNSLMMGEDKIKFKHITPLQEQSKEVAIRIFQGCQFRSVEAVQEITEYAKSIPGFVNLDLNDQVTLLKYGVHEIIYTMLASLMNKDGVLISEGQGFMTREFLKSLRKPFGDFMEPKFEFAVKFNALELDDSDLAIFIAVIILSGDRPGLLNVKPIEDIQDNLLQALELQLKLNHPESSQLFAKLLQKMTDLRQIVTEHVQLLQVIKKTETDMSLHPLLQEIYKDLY
Method in brief: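 HEK293H PPARg-bla cells, 5 h settle at 37C/5% CO2; compound (DMSO) 17 h, 37C; B/G FRET substrate 1 h RT; fluorescence intensity read-out. qHTS format.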

[16] = qHTS assay to identify small molecule agonists of the peroxisome proliferator-activated receptor delta (PPARd) signaling pathway - cell viability counter screen (AID 743211); further: nearly all actives have a fitted effect of over 55% in size
Method in brief: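 PPARd-bla HEK293H cells (UAS-beta-lactamase reporter) were treated with compounds for 17 h at 37 C. Viability was then read in the same wells by CellTiter-Glo luminescence after 30 min at room temperature.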

[17] = target: Bile acid receptor (Homo sapiens) (UniProt Q96RI1); assay: qHTS assay to identify small molecule agonists of the farnesoid-X-receptor (FXR) signaling pathway (AID 743220; active means well fitted activation curve with a large enough effect in the signal ratio in the repeat runs, not every such curve was filed as active; the % refers to the signal ratio)
Method in brief: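 FXR-UAS-bla HEK 293T cells carrying a UAS-driven beta-lactamase reporter were plated for 5 h at 37C/5% CO2, then exposed to DMSO-dissolved Tox21 10K compounds for 16 h at 37C. A LiveBLAzer B/G FRET substrate was loaded for 2 h at room temperature before fluorescence reading.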

[18] = target: Vitamin D3 receptor (Homo sapiens) (UniProt P11473); assay: qHTS assay to identify small molecule antagonists of the vitamin D receptor (VDR) signaling pathway (AID 743223; active means well fitted inhibition curve with a large enough effect in the signal ratio in the repeat runs, not every such curve was filed as active; the % refers to the signal ratio)
Method in brief: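 VDR-bla cells were plated, incubated 4 h at 37C, then given compound and 1alpha,25-dihydroxyvitamin D3 (3 nM final). After 16 h at 37C, LiveBLAzer B/G FRET substrate was added for 2 h at room temperature and fluorescence read.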

[19] = qHTS assay for small molecule agonists of the antioxidant response element (ARE) signaling pathway (AID 743202; active means well fitted activation curve with a large enough effect in the signal ratio in the repeat runs, not every such curve was filed as active; the % refers to the signal ratio; further: potency means the concentration at half of the fitted maximal effect)
Method in brief: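 HepG2 ARE-bla reporter line, 2,000 cells/well; 5 h preincubation 37 C/5% CO2; compound (DMSO) 16 h 37 C; B/G FRET substrate 2 h RT; fluorescence intensity.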

[20] = target: Peroxisome proliferator-activated receptor gamma (Homo sapiens) (UniProt P37231); assay: qHTS assay to identify small molecule antagonists of the peroxisome proliferator-activated receptor gamma (PPARg) signaling pathway (AID 743191; calls by dose curve; further: series mostly up to about 63 µM; nearly all actives have a fitted effect of over 30% in size)
Method in brief: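 GeneBLAzer PPARg UAS-bla HEK293H cells, 5 h post-plating, exposed to compounds 17 h at 37C. LiveBLAzer B/G FRET substrate added for 1 h at room temperature; beta-lactamase reporter read by fluorescence intensity.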

Measured: Potency

CCCCC(CC)COS(=O)(=O)O (centres undefined)
not listed: [15] | [16] | [17] | [18] | [19] | [20]
inactive: all other assays above

ClC1=C(Cl)C1(Cl)Cl
not listed: [5] | [12] | [19] | [20]
inactive: all other assays above

Nc1c(Cl)cc(Cl)cc1[N+](=O)[O-]
inactive: [1] | [2] | [3] | [4] | [5] | [16] | [7] | [11] | [12] | [13] | [14]

CCO[Si](C)(CCCOCC1CO1)OCC (centres undefined)
not listed: [6] | [10] | [13] | [16] | [17] | [19] | [20]
inactive: all other assays above

Cc1cccc2sc(N)nc12
active: [1] 27.6 µM
not listed: [5] | [10] | [17] | [19] | [20]
inactive: all other assays above

CCN(CC)CCNC(=O)c1cc(Cl)c(N)cc1OC
not listed: [7] | [9] | [15] | [20]
inactive: all other assays above

CCOC(=O)C(C)O (centres undefined)
not listed: [5] | [12] | [15] | [16] | [17] | [18] | [20]
inactive: all other assays above

CCCc1nc2c(C)cc(-c3nc4ccccc4n3C)cc2n1Cc1ccc(-c2ccccc2C(=O)O)cc1
active: [19] 26.6 µM
not listed: [10] | [12] | [13] | [15] | [17] | [20]
inactive: all other assays above

O=C1[C@@H]2[C@H]3CC[C@H](C3)[C@@H]2C(=O)N1CCCCN1CCN(c2ncccn2)CC1
not listed: [2] | [10] | [16] | [17] | [18] | [19]
inactive: all other assays above

c1ccc(CCCc2ccncc2)cc1
inactive: [1] | [15] | [20] | [3] | [4] | [5] | [16] | [7] | [11] | [12] | [14]

CC(=O)NNC(C)=O
not listed: [5] | [6] | [8] | [15] | [17] | [20]
inactive: all other assays above

CCN(CC)C(=O)/C(C#N)=C/c1cc(O)c(O)c([N+](=O)[O-])c1
not listed: [6] | [9] | [10] | [13] | [15] | [17] | [18] | [19]
inactive: all other assays above

CCC(CO)(CO)CO
not listed: [2] | [13] | [18]
inactive: all other assays above

O=C(CCS)OCC(COC(=O)CCS)(COC(=O)CCS)COC(=O)CCS
not listed: [3] | [4] | [5] | [6] | [9] | [17] | [19] | [20]
inactive: all other assays above

Cc1ccc2c(c1[N+](=O)[O-])C(=O)c1ccccc1C2=O
active: [1] 30 µM | [19] 6.73 µM
not listed: [4] | [10] | [15] | [17] | [18] | [20]
inactive: all other assays above

COC(CC(C)CCCC(C)(C)O)OC (centres undefined)
not listed: [2] | [10] | [16] | [17] | [18] | [20]
inactive: all other assays above

COc1ccc(-c2cc(=S)ss2)cc1
inactive: [20] | [3] | [4] | [5] | [16] | [8] | [11] | [12] | [18] | [14]
active: [1] 29.8 µM | [19] 13.3 µM

Cc1ccc2nc(N)[nH]c(=O)c2c1Sc1ccncc1
active: [1] 13.3 µM
not listed: [2] | [5] | [8] | [10] | [11] | [15] | [19] | [20]
inactive: all other assays above
